According to ChEMBL document CHEMBL1201862, “PubChem BioAssay data set” (2004):
In all, about 390,000 compounds went through this assay and about 910 (0.23%) were called active. About 5% were inconclusive and are not listed. The calls are words filed in the database; no cut-off is given here. Only a selection was taken, and actives are over-represented in it overall.

Each molecule was assayed against T1, Ubiquitin carboxyl-terminal hydrolase 1 (Homo sapiens) (UniProt O94782) (assay: Inhibitors of USP1/UAF1: Primary Screen.).
T1 sequence (whole entry): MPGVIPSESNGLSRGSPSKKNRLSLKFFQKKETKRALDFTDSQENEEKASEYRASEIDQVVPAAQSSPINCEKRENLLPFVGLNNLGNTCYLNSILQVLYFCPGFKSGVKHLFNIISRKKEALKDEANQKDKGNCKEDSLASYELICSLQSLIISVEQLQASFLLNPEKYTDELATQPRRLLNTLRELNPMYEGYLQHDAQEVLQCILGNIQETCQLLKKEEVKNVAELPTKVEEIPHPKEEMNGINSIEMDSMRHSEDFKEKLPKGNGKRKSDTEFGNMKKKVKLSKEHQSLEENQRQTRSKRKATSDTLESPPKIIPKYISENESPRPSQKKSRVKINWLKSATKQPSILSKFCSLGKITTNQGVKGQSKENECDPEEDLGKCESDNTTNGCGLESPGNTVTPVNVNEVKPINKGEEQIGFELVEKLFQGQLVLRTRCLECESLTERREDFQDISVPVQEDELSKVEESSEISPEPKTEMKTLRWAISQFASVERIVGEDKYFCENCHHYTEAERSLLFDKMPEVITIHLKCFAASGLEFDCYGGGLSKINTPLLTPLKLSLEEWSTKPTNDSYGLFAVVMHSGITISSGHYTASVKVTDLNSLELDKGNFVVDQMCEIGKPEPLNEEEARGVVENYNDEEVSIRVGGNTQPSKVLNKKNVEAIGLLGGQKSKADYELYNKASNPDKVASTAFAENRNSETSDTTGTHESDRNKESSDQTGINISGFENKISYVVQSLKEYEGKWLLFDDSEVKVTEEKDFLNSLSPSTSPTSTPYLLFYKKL
Assay type: functional
With `CCOC(=O)C(C)C(C)=O` (stereo unspecified) the Potency was 355 µM (active).
